Reference: PubChem BioAssay (Tox21)
Several values for one entry are separate records, joined by “and”; a condition that tells them apart may be missing. Equal values may be shown once. Records with an inconclusive call do not appear. Values without a mark were called inactive. Activity calls are given as the source filed them. Calls come from the whole dose curve; as a rule, active = well fitted inhibition curve with a large enough effect in the repeat runs; inconclusive = weak or mixed curves; inactive = no such curve, though single readings can be large or run the other way.
% is set by controls: 0 for no effect and ±100 for the full control effect; potency is the fitted concentration of half-maximal effect.

What follows are compounds tested against Cytochrome P450 2C9 (Homo sapiens) (UniProt P11712) (assay: Cytochrome P450 Family 2 Subfamily C Member 9 (CYP2C9) small molecule antagonists: luciferase reporter qHTS assay (AID 1671198; note: nearly all actives have a fitted effect of over 50% in size)). Details: P450-Glo CYP2C9 enzyme assay, luciferin luminescence; series mostly up to 115 µM; activity change, negative = inhibition: at the top concentration.
Sequence of Cytochrome P450 2C9 (Homo sapiens) (P11712 whole entry, looked up): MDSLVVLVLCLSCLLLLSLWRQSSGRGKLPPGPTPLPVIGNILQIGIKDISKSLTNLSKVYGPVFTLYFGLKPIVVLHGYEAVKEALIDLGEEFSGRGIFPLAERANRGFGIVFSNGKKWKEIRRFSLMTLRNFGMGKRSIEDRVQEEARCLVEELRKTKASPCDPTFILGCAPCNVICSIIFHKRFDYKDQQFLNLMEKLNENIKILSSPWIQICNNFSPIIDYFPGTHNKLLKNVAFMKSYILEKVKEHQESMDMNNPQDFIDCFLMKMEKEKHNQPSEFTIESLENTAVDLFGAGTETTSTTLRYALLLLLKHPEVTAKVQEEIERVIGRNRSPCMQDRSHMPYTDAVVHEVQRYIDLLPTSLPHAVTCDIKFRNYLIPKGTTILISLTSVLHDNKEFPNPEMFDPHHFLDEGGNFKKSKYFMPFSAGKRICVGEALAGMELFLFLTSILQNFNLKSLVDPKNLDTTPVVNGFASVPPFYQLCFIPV
Text: U.S. Tox21 Program National Center for Advancing Translational Sciences [NCATS] U.S. Environmental Protection Agency [EPA] National Institutes of Environmental Health Sciences [NIEHS] National Toxicology Program [NTP] U.S. Food and Drug Administration [FDA] Tox21 Assay Overview: Cytochrome P450 (CYP) enzymes are membrane-bound hemeproteins that play a key role in metabolism of drugs and xenobiotics. Evaluation of the effect of chemicals on CYP isozymes is useful to minimize the adverse drug reactions and toxicities in drug development process. Tox21 chemicals were tested for their effect on CYP enzyme activities by using P450-Glo (TM) screening systems (Promega Corporation, Madison, WI). These systems provide a luminescent method containing proluciferin substrates and are converted to luciferin products by CYP isozymes. The luciferin products formed are detected with a luciferin detection reagent, and the amount of light produced is proportional to CYP activity. P450-Glo (TM) CYP2C9 screening system (Catalog. No. V9790) was used to detect the compounds that interfere in CYP2C9 activity.
Tox21 Assay Protocol Summary: Two ul of enzyme-substrate mix was dispensed into medium binding white/solid 1536-well plates (Greiner Bio-One North America Inc., Monroe, NC) using a BioRaptr Flying Reagent Dispenser (FRD, Beckman Coulter, Brea, CA). […] The assay plates were incubated at room temperature for 10 min. Then 2 ul of NADPH regeneration solution was added to each well of the assay plates using an FRD and incubated at 37C for 1 h. The reaction was stopped by adding 4 ul of detection reagent using an FRD and after 20 min incubation at room temperature the luminescence signal was measured using a ViewLux plate reader (Perkin Elmer, Shelton, CT). Data were expressed as relative luminescence units.
N#CCCO was tested, and the “activity change, negative = inhibition” value was -2.3%. With Oc1ccc(C(=C(Cl)Cl)c2ccc(O)cc2)cc1 the Potency was 5.63 µM (active). For COC[C@H](C)N(C(=O)CCl)c1c(C)csc1C, the “activity change, negative = inhibition” value was -10.9%. CS(=O)(=O)c1ccc(C(=O)C2C(=O)CCCC2=O)c([N+](=O)[O-])c1 was tested, and the Potency was 31.4 µM (active). With COP(N)(=S)OC the “activity change, negative = inhibition” value was -19.8%. With N#CNC#N the “activity change, negative = inhibition” value was 3.8%. O=C(CCCN1CCC2(CC1)C(=O)NCN2c1ccccc1)c1ccc(F)cc1 was tested, and the “activity change, negative = inhibition” value was -1.47% [at 53 µM]. CC(C)OC(=S)S was tested, and the Potency was 31.7 µM (active). In the case of CCOc1cc(C(C)(C)C)ccc1C1COC(c2c(F)cccc2F)=N1 (stereo not given), the Potency is reported as 12.2 µM (active). In the case of SCc1ccco1, the Potency is reported as 35.6 µM (active). CCSC(C)CC1CC(=O)C(/C(CC)=N/OC/C=C/Cl)=C(O)C1 (stereo not given) was tested, and the Potency was 13.8 µM (active). With S=C(SSC(=S)N1CCCCC1)N1CCCCC1 the Potency was 6.92 µM (active). In the case of BrC(Br)Br, the “activity change, negative = inhibition” value is reported as -10.5%. In the case of Clc1ccc(CCC(Cn2ccnc2)Sc2c(Cl)cccc2Cl)cc1 (stereo not given), the Potency is reported as 0.0871 µM (active). With [Cl][Sn]([c]1ccccc1)([c]1ccccc1)[c]1ccccc1 the Potency was 3.79 µM (active). With NC(=O)CCl the “activity change, negative = inhibition” value was 2.73%. For O=[N+]([O-])c1cc(Cl)ccc1Cl, the “activity change, negative = inhibition” value was 2.35%. With CC(C)CBr the “activity change, negative = inhibition” value was -1.26%. For O=c1ssc(Cl)c1Cl, the Potency was 39.9 µM (active). In the case of COP(=S)(OC)Oc1cc(Cl)c(Br)cc1Cl, the Potency is reported as 5.64 µM (active). With Clc1ccc(Oc2ccccc2)cc1 the “activity change, negative = inhibition” value was -26.3%. CN(C)S(=O)(=O)N(SC(F)(Cl)Cl)c1ccccc1 was tested, and the Potency was 3.56 µM (active). With COC(=O)N(C(=O)N1COC2(C(=O)OC)Cc3cc(Cl)ccc3C2=N1)c1ccc(OC(F)(F)F)cc1 (stereo not given) the Potency was 4.9 µM (active). For Clc1ccc(C(c2ccccc2Cl)C(Cl)(Cl)Cl)cc1 (stereo not given), the Potency was 22.6 µM (active) and 10.4 µM (active). In the case of O=C1NCN(c2ccccc2)C12CCN(CC1COc3ccccc3O1)CC2 (stereo not given), the Potency is reported as 8.71 µM (active). With ClC(Cl)=C(Cl)Cl the “activity change, negative = inhibition” value was -0.542%. With CC(=O)Nc1ccc2c(c1)Cc1ccccc1-2 the Potency was 25.6 µM (active). With COc1cc(N)c(Cl)cc1C(=O)NC1CN2CCC1CC2 (stereo not given) the “activity change, negative = inhibition” value was 23.9% [at 53 µM]. In the case of N#Cc1ccccc1Cl, the “activity change, negative = inhibition” value is reported as -4.34%. Cc1cc(C(F)(C(F)(F)F)C(F)(F)F)ccc1NC(=O)c1cccc(I)c1C(=O)NC(C)(C)CS(C)(=O)=O was tested, and the Potency was 20.1 µM (active). CCOP(=S)(OCC)OC(Cl)C(Cl)(Cl)Cl (stereo not given) was tested, and the Potency was 3.99 µM (active). With Clc1ccc(-c2ccccc2)cc1 the “activity change, negative = inhibition” value was -3.09%. For Cc1cc(C)cc(OP(=O)(Oc2cc(C)cc(C)c2)Oc2cc(C)cc(C)c2)c1, the Potency was 5.73 µM (active). For O=C(CCl)C(Cl)Cl, the Potency was 40.3 µM (active). For Cc1cc(C(C)(C)c2cc(C)c(O)c(C)c2)cc(C)c1O, the Potency was 3.07 µM (active). For CC(O)C#N (stereo not given), the “activity change, negative = inhibition” value was -1.48%. With Brc1c(Br)c(Br)c(Oc2c(Br)c(Br)c(Br)c(Br)c2Br)c(Br)c1Br the activity change, negative = inhibition was -7.81% [at 23.6 µM]. In the case of CC(=O)O[C@H]1CC[C@@]2(C)C(=CC[C@@H]3[C@@H]2CC[C@]2(C)C(=O)CC[C@@H]32)C1, the Potency is reported as 31.7 µM (active). C=CCC1=C(C)C(OC(=O)C2C(C=C(C)C)C2(C)C)CC1=O (stereo not given) was tested, and the Potency was 6.71 µM (active). With N#Cc1ccccc1N the “activity change, negative = inhibition” value was 1.78%.
